This passage reports inhibition results from PubChem BioAssay AID372 (MTDP, 2006).

By inhibition is commonly meant how much of the control response was suppressed.

In all, about 100,000 compounds went through this assay and about 770 (0.77%) were called active. Rule as the data show it: active = inhibition above about 50%; inactive = the rest. This excerpt belongs to a sample that is enriched for actives.

The assay has as its target Gag-Pol polyprotein (Human immunodeficiency virus type 1 group M subtype B (isolate HXB2)) (UniProt P04585). The experiment in a line: RNase H inhibition, HIV 1 Gag Pol polyprotein, FRET biochemical assay, screening (AID 372). The settings on record: HIV-1 RT RNase H, FRET RNA/DNA substrate fluorescence; at 10 µM; active compounds read high.
`Cc1cccc(N2CCN(CN3C(=O)/C(=C/c4ccc(C)o4)SC3=S)CC2)c1`: the inhibition is 2% (inactive). Consider `CCn1c(-c2ccccc2C)n[nH]c1=S`, for which the inhibition was 2% (inactive). As for `COc1ccc(/C=N/Nc2nc(Nc3ccc(F)cc3)nc(N3CCCCC3)n2)cc1`, the inhibition is 6% (inactive). The value for `O=C(O)c1ccc(-c2ccc(/C=N/N3C(=O)C4C5C=CC(CC5)C4C3=O)o2)cc1` (stereo not drawn) was 2% (inactive); that for `CCOc1ccc(C(=O)Nc2cccc(-c3nc4cc(C)ccc4o3)c2C)cc1Br` was 11% (inactive). The value for `COc1ccc(/C=C2\SC(=O)N(c3c(C)n(C)n(-c4ccccc4)c3=O)C2=O)cc1` was 0% (inactive). Under `COc1ccc(C(=O)Nc2ccc3oc(-c4ccc(OC)c(Cl)c4)nc3c2)cc1Cl` stands 30% (inactive).

`COc1cc([N+](=O)[O-])ccc1NC(=O)c1cc2ccccc2cc1OC`: the inhibition is 53% (active). As to `CC(C)Cc1ccc(-c2csc(/C(C#N)=C/Nc3ccccc3)n2)cc1`, the inhibition is 0% (inactive). Under `COc1cccc(OCCOc2ccccc2/C=C2/SC(=S)NC2=O)c1` stands 22% (inactive); under `COc1cc(/C=C(\C#N)C(=O)Nc2ccc(F)cc2)c([N+](=O)[O-])cc1OC`, 3% (inactive); under `Cc1ccc(OCC(=O)Nc2cccc(-c3nc4cc(Cl)ccc4o3)c2C)c(C)c1`, 27% (inactive).

As to `O=C(Nc1ccc(-c2nc3ccccc3[nH]2)cc1)c1cc2ccccc2o1`, the inhibition was 51% (active).

Regarding `O=C(CSc1nnc(-c2ccccc2)n1-c1ccccc1)N/N=C/C=C/c1ccccc1`, the inhibition is 15% (inactive). Under `COc1cc(/C=C2\SC(=S)NC2=O)cc(Cl)c1OCCOc1ccccc1Cl` stands 26% (inactive); under `O=C1NC(=O)N(Cc2ccco2)C(=O)/C1=C\c1cn(Cc2ccc(Cl)cc2)c2ccccc12`, 37% (inactive). The value for `Cc1cc2nc(-c3ccc(NC(=O)c4cccnc4)cc3O)oc2cc1C` was 12% (inactive). Under `Cc1nn(S(=O)(=O)c2ccc([N+](=O)[O-])cc2)c(C)c1Sc1ccc([N+](=O)[O-])cc1` stands 18% (inactive); under `O=C(Cc1ccccc1Cl)c1ccc(O)cc1O`, 7% (inactive); under `Cc1cccc(/C=N/NC(=O)c2ccccc2)c1`, 0% (inactive). On to `CC(=O)N1N=C(c2ccc(N(C)C)cc2)CC1c1ccccc1` (stereo not drawn), for which the inhibition was 11% (inactive). Under `O=C(Nc1nc2ccc3ccccc3c2s1)c1cccc(Cl)c1` stands 5% (inactive). Under `COc1ccc(CC(=O)N/N=C/c2ccc(I)o2)cc1` stands 0% (inactive); under `Cc1ccc(-c2nc3ccccc3[nH]2)cc1NC(=O)/C=C\c1ccccc1`, 15% (inactive); under `Cc1nn(-c2ccccc2)c2c1C(c1ccc(O)cc1)C(C#N)=C(N)O2` (stereo not drawn), 3% (inactive). Consider `O=c1[nH]c2ccccc2c(O)c1-c1ccccc1[N+](=O)[O-]`, for which the inhibition is 1% (inactive). Under `Cc1c(NC(=S)NC(=O)/C=C/c2ccccc2)cccc1-c1nc2ccccc2o1` stands 36% (inactive).

With `O=C1NC(=O)C(=Cc2cccn2-c2ccccc2)C(=O)N1`, the inhibition was 29% (inactive).

Consider `O=C1NC(=O)N(c2ccc(Cl)cc2)C(=O)/C1=C\C=C\c1ccccc1[N+](=O)[O-]`, for which the inhibition was 14% (inactive).

With `Cc1cc(C)c2oc(-c3ccc(C)c(NC(=O)COc4ccccc4C)c3)nc2c1`, the inhibition is 55% (active). Turning to `CCOc1cc(/C=C2\C(=O)NC(=O)N(c3ccc(Br)cc3)C2=O)ccc1OCC(=O)O`, the inhibition was 8% (inactive). Under `Cc1ccc(C)c(OCCOc2c(Cl)cc(Cl)cc2/C=C2\SC(=S)NC2=O)c1` stands 33% (inactive); under `COC(=O)C1=C(C)N=c2s/c(=C\c3ccccc3Cl)c(=O)n2C1c1ccccc1Cl` (stereo not drawn), 20% (inactive); under `CCOc1ccc(N(CC(=O)Nc2cccc(C(C)=O)c2)S(C)(=O)=O)cc1`, 51% (active). As to `CC(=O)C1=C(O)C(=O)N(c2ccc(Br)cn2)C1c1ccc([N+](=O)[O-])cc1` (stereo not drawn), the inhibition was 0% (inactive). The value for `COc1ccc(/C(C)=N/NC(=O)c2ccncc2)c(OC)c1OC` was 5% (inactive). Under `COc1ccc2oc(=O)c(-c3nnc(Nc4cccc(C)c4)s3)cc2c1` stands 50% (active); under `COc1cccc(NC(=O)c2ccc(C(C)(C)C)cc2)c1`, 11% (inactive). Under `O=C(NCc1ccco1)c1ccc(-c2cc(Cl)ccc2Cl)o1` stands 31% (inactive); under `COc1cc([N+](=O)[O-])ccc1NC(=S)NC(=O)c1ccccc1`, 3% (inactive); under `Cc1cc(NC(=O)c2ccc(F)cc2)ccc1NC(=O)c1ccccc1`, 0% (inactive). As to `O=C1NC(=O)N(Cc2ccco2)C(=O)/C1=C/c1ccc(OCCOc2ccccc2)cc1`, the inhibition is 13% (inactive).

Take `Cc1cccc(OCCCOc2cccc(/C=c3\sc4nc5ccccc5n4c3=O)c2)c1`: the inhibition was 3% (inactive). Under `CSc1nc(SC)c2c3c(sc2n1)CN(C)CC3` stands 0% (inactive); under `Cc1ccccc1-c1nc2c3c4c(sc3ncn2n1)CCCCC4`, 8% (inactive).

With `O=C(N/N=C/c1cccc(Cl)c1Cl)c1ccc(Cl)c(Cl)c1`, the inhibition was 5% (inactive). Under `Cc1ccc(/C=C2\SC(=S)N(CCC(=O)Nc3cc([N+](=O)[O-])ccc3O)C2=O)cc1` stands 0% (inactive); under `CCOC(=O)c1c(C)oc2ccc(NS(=O)(=O)c3cc(C)ccc3C)cc12`, 22% (inactive). Under `S=C(NCCOc1cccc2ccccc12)Nc1cccc2ccccc12` stands 45% (inactive).

Turning to `COc1ccc2ccccc2c1/C=N/NC(=O)c1ccc(-c2ccccc2)cc1`, the inhibition is 13% (inactive). Under `CCSc1nc(-c2ccccc2)nc(C(Cl)Cl)n1` stands 25% (inactive); under `Cc1ccc(N2NC(=O)/C(=C/c3ccc(-c4cc([N+](=O)[O-])ccc4C)o3)C2=O)cc1`, 13% (inactive); under `O=C1NC(=S)N/C1=C\c1ccc(-c2cc([N+](=O)[O-])ccc2Br)o1`, 50% (active).

Regarding `Cc1ccc(C(=O)COC(=O)c2cccc(N3C(=O)C4C5C=CC(C6CC56)C4C3=O)c2)cc1` (stereo not drawn), the inhibition was 9% (inactive). Under `CC(C)c1cc(C(C)C)c(S(=O)(=O)NNC(=O)c2ccncc2)c(C(C)C)c1` stands 1% (inactive); under `O=C1NC(=O)N(c2cccc(Br)c2)C(=O)/C1=C/c1cc(Cl)c(O)c(Cl)c1`, 10% (inactive). The value for `Cc1c(Cl)c(=O)oc2cc(OCC(=O)c3ccc(Cl)cc3)ccc12` was 50% (active); that for `CCOC(=O)c1c(NC(C)=O)sc2c1CCc1ccccc1-2` was 1% (inactive); that for `O=C1NC(=O)N(Cc2ccco2)C(=O)/C1=C\c1ccc(-c2cccc(Cl)c2Cl)o1` was 46% (inactive). The value for `Cc1c(N2C(=O)S/C(=C\c3ccc([N+](=O)[O-])cc3)C2=O)c(=O)n(-c2ccccc2)n1C` was 3% (inactive). Regarding `N#C/C(=C/c1ccc(Cl)cc1)C(=O)Nc1ccc(Cl)cc1`, the inhibition is 3% (inactive). Under `Cc1cc2nc(-c3ccc(NC(=O)c4ccc(-c5ccccc5[N+](=O)[O-])o4)cc3)oc2cc1C` stands 52% (active); under `O=C1N=c2ccc(Br)cc2=C1c1sc(=S)n(-c2ccc(Br)cc2)c1O`, 15% (inactive); under `N#Cc1ccccc1COc1ccc(/C=C2/SC(=S)NC2=O)cc1Br`, 52% (active). In the case of `COC(=O)CCCCCN1C(=O)c2ccccc2C1=O`, the inhibition is 6% (inactive).

For `CCOc1ccc(C(=O)Nc2cccc(S(N)(=O)=O)c2)cc1Br`, the inhibition is 4% (inactive). The value for `Cc1c(NC(=O)COc2ccc(Cl)cc2Cl)cccc1-c1nc2cc(Cl)ccc2o1` was 54% (active). The value for `N#C/C(=C/c1ccc(O)cc1)C(=O)Nc1ccc(O)cc1` was 8% (inactive).
